A selection: hits, their analogues and other compounds. The true share with any hit is near 2.1%.
TDP-43 yeast inh: qHTS of TDP-43 Inhibitors | Potency, µM (highest dose often 46.1 µM), actives largely listed as activators | TDP-43 expressing yeast growth rescue, BacTiter-Glo, 24 h | AID 652104, 2013 | actives 1.8% (n = 410,000); further: nearly all actives have a fitted effect of over 50% in size
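In this qHTS, compounds that restore growth of yeast expressing TDP-43 appear as activators. Cells (OD600=0.02, galactose medium, raffinose-pregrown) are incubated with compound 24 hr at 30 deg C and growth is quantified by BacTiter-Glo.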
FUS suppressor: qHTS for Suppressors of FUS Proteinopathy: Primary screen using FUS-linked yeast assay; S. cerevisiae FUS-expressing, growth rescue, OD600, 24 h; Potency, µM (top dose mostly 76.6 µM), usual class: activators; actives 0.24% (n = 390,000); further: nearly all actives have a fitted effect of over 55% in size
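Yeast FUS proteinopathy model; galactose-induced FUS (2%), starting OD 0.005. Cpds in dilution series, 24hr, 30C, 99% humidity. Abs 600 nm growth. Pos ctrl CP55940 (top 92uM final); neg ctrl DMSO.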
aSyn rescue: qHTS of alpha-syn Inhibitors; actives 0.14% (n = 370,000); AID 652106, 2013; Potency, µM (titrated, usually from 46.1 µM), actives largely listed as activators; Yeast expressing alpha-synuclein, growth rescue, BacTiter-Glo, 24 h; further: nearly all actives have a fitted effect of over 65% in size
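Galactose-induced alpha-syn yeast (OD600=0.02, raffinose-pregrown) + pinned cpd, 24 hr, 30 deg C; growth by BacTiter-Glo luminescence. Growth restoration scores as activation.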
Abeta rescue: qHTS for compounds that reverse cellular toxicity of Amyloid beta (A-beta) peptide in yeast: Primary Screen. yeast expressing A-beta42, growth rescue, OD600, 48 h; response scale: 0% DMSO, 100% iron-clioquinol control. Potency, µM (doses to about 46.1 µM), hits mostly activators. actives 0.063% (n = 410,000); further: nearly all actives have a fitted effect of over 55% in size
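Growth rescue measured by 600 nm absorbance after 48 h yeast culture at 30 C with compound. Values normalized between DMSO and an equimolar ferric chloride plus clioquinol control.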
Large screens that a line does not name were inactive; ! = not active in a repeat. The call rests on the fitted dose curve; in most records, active means well fitted curve in the direction sought with a large enough effect; inconclusive means small, poorly fitted or top-dose-only effect, or another doubt; inactive means no such curve, though single readings can be large; an effect the other way counts as inactive or inconclusive.

O=C(NCc1cccc2ccccc12)c1cccs1	TDP-43 yeast inh 13µM
Cc1ccc2[nH]cc(C(c3ccccc3)c3ccc(Cl)s3)c2c1 (stereo unspecified)	TDP-43 yeast inh inconclusive (no result: aSyn rescue)
COc1ccccc1CN(C)C(=O)c1cccc(S(=O)(=O)N2CCCC2)c1	none
CC(C)(C)n1cnc(C(N)=O)c1N	none
CC(Nc1cc(N2CCNCC2)ccc1[N+](=O)[O-])c1ccccc1 (stereo unspecified)	none (no result: FUS suppressor)
COc1cccc(CNc2nc3cc(-c4cscc4C)sc3c(=O)n2C)c1	TDP-43 yeast inh 20µM, FUS suppressor inconclusive, aSyn rescue inconclusive
Cc1ccccc1N1C(=O)c2cccc3cccc(c23)C1=O	TDP-43 yeast inh 20µM
CCC(C)S(=O)(=O)c1oc(-c2cccs2)nc1S(=O)(=O)c1ccccc1 (stereo unspecified)	TDP-43 yeast inh 11µM (no result: aSyn rescue)
CCCOc1ccc(F)cc1-c1cc(C(=O)Nc2ccc(OC)c(OC)c2)[nH]n1	TDP-43 yeast inh inconclusive, FUS suppressor inconclusive
COC(=O)[C@]12C[C@H](CC(=O)NCCC(C)C)C(=O)N(Cc3ccco3)C1=C[C@H](C1CCCC1)O[C@@H]2C	none (no result: TDP-43 yeast inh, aSyn rescue, Abeta rescue)
COCCCNC(=O)C[C@H]1C[C@@]2(C(=O)OC)C(=C[C@H](C3CCCC3)O[C@@H]2C)N(Cc2ccco2)C1=O	none (no result: TDP-43 yeast inh, aSyn rescue, Abeta rescue)
CC(=O)NC(CC(C)C)C(=O)NC(Cc1ccccc1)C(=O)CCl (stereo unspecified)	none (no result: FUS suppressor)
Cc1cc(-c2ccc(C)c(S(=O)(=O)NCc3ccc(Br)cc3)c2)on1	TDP-43 yeast inh 18µM
CCCCn1nnnc1C(c1ccccc1)N1CCN(c2ccc(F)cc2)CC1 (stereo unspecified)	TDP-43 yeast inh 28µM
COc1ccc(C(=O)N/N=C(\C)c2ccccn2)cc1OC	none
COc1cc(OC)c(C2SCCCS2)cc1OC	TDP-43 yeast inh 35µM (no result: FUS suppressor)
CCCc1ccc(C(C)NC(=S)NC2CCCCC2)cc1 (stereo unspecified)	Abeta rescue 11µM
C=CCSc1nnc(CCCCCN2C(=O)c3cccc4cccc(c34)C2=O)o1	TDP-43 yeast inh 22µM
O=C(NC1CCSc2ccccc21)c1cccc([N+](=O)[O-])c1 (stereo unspecified)	TDP-43 yeast inh 13µM
O=C(Oc1cccc(/C=N/Nc2nc(N3CCOCC3)nc(N3CCOCC3)n2)c1)c1ccco1	none
O=C(CNS(=O)(=O)c1ccccc1)N/N=C/c1ccncc1	none
Cc1nc2scc(C)n2c(=O)c1S(=O)(=O)N1CCN(c2ccccc2)CC1	none
O=C(CSc1nc(O)cc(=O)n1-c1ccccc1)Nc1ccc(Br)cn1	FUS suppressor 28µM (no result: TDP-43 yeast inh)
O=C(CCC(=O)Nc1ccc(F)cc1)N/N=C/c1cccnc1	Abeta rescue inconclusive
O=C1c2ccccc2C(=O)N1CCSc1n[nH]c(=S)s1	TDP-43 yeast inh 20µM (no result: FUS suppressor)
Oc1c(-c2cc(-c3ccco3)[nH]n2)ccc2ccccc12	TDP-43 yeast inh 10µM
COc1ccc(C(=O)N/N=C(\c2ccccc2)c2ccccn2)cc1	TDP-43 yeast inh 22µM (no result: FUS suppressor)
CC(C)CC(NS(=O)(=O)OCC(Cl)(Cl)Cl)c1ccccc1 (stereo unspecified)	none
CCOc1cc(CNCc2cccnc2)ccc1OCC(=O)NC(C)(C)C	none
COc1ccc(Cc2nc3ccccc3n2C)cc1	none
COC(=O)c1ccc2nc(-c3ccc(C)cc3)c(Cc3cccc(Cl)c3)n2c1	TDP-43 yeast inh 22.4µM
Cc1cc(-c2ccc(C)c(S(=O)(=O)NCCc3ccc(S(N)(=O)=O)cc3)c2)on1	none
Clc1ccc(-c2nn3cnnc3s2)c(Cl)c1	TDP-43 yeast inh 18µM
Cc1cc(Nc2cccc(Cl)c2)nc2ccc(NC(=O)Cc3cccc(C(F)(F)F)c3)cc12	TDP-43 yeast inh 15.8µM, FUS suppressor inconclusive (no result: aSyn rescue)
CCCc1ccc(C(C)NC(=S)NCc2ccc(F)cc2)cc1 (stereo unspecified)	Abeta rescue 3.5µM
Cc1c(C(c2cccc([N+](=O)[O-])c2O)c2c(C)n(C)n(-c3ccccc3)c2=O)c(=O)n(-c2ccccc2)n1C	none
O=C(c1ccco1)N1CCN(c2ncnc3sc4c(c23)CCC4)CC1	TDP-43 yeast inh inconclusive
Cc1cc(C)nc(NC(=O)/C=C/c2ccccc2Cl)c1	TDP-43 yeast inh 13µM (no result: FUS suppressor)
COc1ccccc1NC(=O)CSc1nccc(-c2ccco2)n1	TDP-43 yeast inh 16µM
CCC(C)(C)n1nnnc1C(c1cc2cccc(C)c2[nH]c1=O)N1CCCC1 (stereo unspecified)	FUS suppressor 32µM
CCCOc1ccc(CNC(=O)c2ccc3c(c2)N(Cc2ccccc2)CCS3)cc1	none (no result: aSyn rescue)
Nc1ccc2c(c1Br)Cc1ccccc1-2	TDP-43 yeast inh 35µM
COc1ccccc1/C=N/NC(=O)c1ccccc1Cl	none
COc1ccc(-c2oc3c(c2C#CC2(O)CCCCC2)C(OC(C)=O)CCC3)cc1 (stereo unspecified)	TDP-43 yeast inh 20µM, FUS suppressor inconclusive
Cc1ccc2nc(NNC(=O)c3ccc(S(=O)(=O)N4CCc5ccccc5C4)cc3)sc2c1	TDP-43 yeast inh 8.9µM, FUS suppressor inconclusive, aSyn rescue inconclusive
CC(C)Nc1oc(-c2cccc3ccccc23)nc1C#N	none
CC1=CC2=NC(=O)/C(=C\c3cccn3CCOc3ccccc3C)C(=N)N2O1	TDP-43 yeast inh 20µM, FUS suppressor inconclusive, Abeta rescue inconclusive
O=C(C1CCCN(S(=O)(=O)c2ccccc2[N+](=O)[O-])C1)N1CCN(Cc2ccccc2)CC1 (stereo unspecified)	none (no result: TDP-43 yeast inh, aSyn rescue, Abeta rescue)
Cc1cc(S(=O)(=O)c2ccc(Cl)cc2)nc(S(=O)(=O)c2ccc(Cl)cc2)c1C#N	TDP-43 yeast inh 3.5µM
O=[N+]([O-])c1ccc(SNc2ccccc2)c([N+](=O)[O-])c1	TDP-43 yeast inh inconclusive (no result: FUS suppressor)
CCc1ccc(OCC(=O)NCCc2ccc3c(c2)OCCO3)cc1	TDP-43 yeast inh 32µM
COc1ccccc1-c1nnc(C2CCN(S(=O)(=O)c3cccc([N+](=O)[O-])c3)CC2)o1	FUS suppressor inconclusive (no result: Abeta rescue)
Cc1ccc(C2=NC(C)(C)N=C2SCC(=O)Nc2ccc(Cl)cc2)cc1	TDP-43 yeast inh 35µM
O=C(c1cnn2c(C(F)(F)F)cc(-c3ccco3)nc12)N1CCCc2ccccc21	none
COc1ccc(N2CCN(C(=O)CSc3nc(C)cs3)CC2)cc1	none
CC(Cc1cccs1)NC(=O)Nc1ccc(Cl)cc1 (stereo unspecified)	TDP-43 yeast inh 22µM
Clc1ccccc1CSc1nnc(-c2ccncc2)o1	TDP-43 yeast inh 10µM
CC(=O)Nc1cccc2c1Cc1cc([N+](=O)[O-])ccc1-2	none (no result: FUS suppressor)
O=C(Nc1ccc(Cl)cc1)N1CCC(c2ccccc2)C1 (stereo unspecified)	TDP-43 yeast inh 11.2µM!
Clc1cccc(CNc2ccn3nc(-c4ccc(OCCN5CCOCC5)cc4)cc3n2)c1	aSyn rescue inconclusive
Cc1ccc(/C(N)=N/OC(=O)c2ccc(C)cc2Cl)cc1	TDP-43 yeast inh 3.98µM (no result: FUS suppressor)
COc1cccc(-c2sc3ccc(OC)cc3c2-c2ccc(OCCN3CCOCC3)cc2)c1	TDP-43 yeast inh 35µM, FUS suppressor inconclusive
C=C1CC2(OC1=O)c1ccccc1CCc1ccccc12	TDP-43 yeast inh 1.8µM (no result: FUS suppressor)
